In the library only some 11% were active in any assay of this set; here they are far more common.
USP28 block = blocks human USP28 ubiquitin-rhodamine cleavage; AID 1645857; hit rate 3% among 47,000; inhibition, % at 25 µM; purified USP28, Ub-rhodamine cleavage fluorescence, 30 min
USP17 block = human USP17-like deubiquitinase inhibition; A8MUK1; purified USP17, Ub-rhodamine cleavage fluorescence, 3 h; inhibition, % at 50 µM; hit rate 6.5% among 47,000
USP30 block = human USP30 deubiquitinase inhibition; Q70CQ3; purified USP30, Ub-rhodamine cleavage fluorescence; inhibition, % at 25 µM; hit rate 5.3% among 47,000; AID 1645860
Target sequence (Q70CQ3 whole entry, looked up): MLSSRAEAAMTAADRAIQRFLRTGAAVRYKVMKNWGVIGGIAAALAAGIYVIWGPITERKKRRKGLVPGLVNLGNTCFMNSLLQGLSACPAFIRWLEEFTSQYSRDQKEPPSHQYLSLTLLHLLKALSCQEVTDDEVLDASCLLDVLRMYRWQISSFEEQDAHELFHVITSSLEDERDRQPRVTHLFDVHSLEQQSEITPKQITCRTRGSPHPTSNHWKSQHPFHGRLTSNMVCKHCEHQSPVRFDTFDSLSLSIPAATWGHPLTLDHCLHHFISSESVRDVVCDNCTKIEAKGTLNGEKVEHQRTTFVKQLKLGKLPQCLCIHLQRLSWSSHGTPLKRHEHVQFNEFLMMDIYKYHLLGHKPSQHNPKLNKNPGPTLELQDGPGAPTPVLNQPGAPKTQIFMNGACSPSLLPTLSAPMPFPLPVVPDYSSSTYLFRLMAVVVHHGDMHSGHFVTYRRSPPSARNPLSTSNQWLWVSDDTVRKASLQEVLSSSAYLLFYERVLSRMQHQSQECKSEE
Numbers stand for hits; – = inactive; · = no result shown. Cut-off read from the data, not from the text of the source: active = inhibition above about 30%; inactive = the rest.

SMILES	USP28 block	USP17 block	USP30 block
O=c1oc2ccccc2c2nn(-c3ccccn3)cc12	–	51	–
O=C1C(NS(=O)(=O)Cc2ccc(Cl)cc2)CCN1c1ccccc1 (centres undefined)	–	–	–
Cc1ccc(-n2nc(C(=O)NC3CCCC3)cc2-c2cccnc2)cc1	–	–	–
CC1(c2ccc3c(c2)CCC3)NC(=O)N(Cc2cc(=O)n3ccsc3n2)C1=O (centres undefined)	–	33.3	–
O=S(=O)(NCC1CCCN(C2CCCCC2)C1)c1cccc2cccnc12 (centres undefined)	–	–	–
CCn1c(=O)n(CC(=O)c2ccc(F)cc2)c2c(C(N)=O)nc(-c3ccc(C)o3)nc21	–	34	–
COc1ccccc1CNc1nc(N2CCCC2)nc2c1cnn2C	–	–	–
CCN(CC)c1ccc(NC(=O)c2cnn3c(C(F)F)cc(-c4ccc(OC)cc4)nc23)cc1	–	–	–
COc1ccc(Cl)cc1NC(=O)Cn1c(=O)n(CCC(=O)N2CCc3ccccc3C2)c(=O)c2ccccc21	–	–	36
NC(=O)CN1CCCC(c2cncc(Oc3ccccc3)n2)C1 (centres undefined)	–	–	–
CCc1ccc(NC(=O)Cn2c(=O)n(C)c(=O)c3nscc32)cc1	–	39	–
Fc1ccc(-c2nsc3c(N4CCCC4)ncnc23)cc1	–	32	–
COc1ccccc1NC(=O)COc1ccccc1-c1nnc(-c2ccccc2)o1	–	–	–
Cc1ccc(S(=O)(=O)N2CCN(CC(=O)Nc3ccc4[nH]c(=O)[nH]c4c3)CC2)cc1	–	–	–
CC(=O)Nc1ccc(NC(=O)CCc2ccc(-c3ccccc3)o2)cc1	–	–	–
COC(=O)c1cc(NC/C=C/c2ccccc2)ccc1N1CCOCC1	–	–	–
O=S(=O)(Cc1ccc(Cl)cc1)N1CCCC1c1nnc2n1CCNCC2 (centres undefined)	–	–	–
Cc1ccc(NC(=O)C2CCCC2)cc1S(=O)(=O)N1CCOCC1	–	–	–
CCOc1ccc(S(=O)(=O)NCc2ccccc2Cl)c2ccccc12	–	32	45
Cc1ccc(NC(=O)CCc2nc(CSc3nnc(-c4cccc(C)c4)o3)no2)cc1	–	–	–
COc1ccc(NC(=O)CCc2c(C)c3c(C)nn(-c4ccccc4)c3n(C)c2=O)cc1OC	–	–	–
CC(=O)c1cccc(NC(=O)CCc2c(C)nc3c4c(C)cc(C)nc4nn3c2C)c1	–	–	–
CCc1nc2cc(NC(=O)c3cccc(N4CCCC4=O)c3)ccc2n1C	62	–	–
O=C(c1ccc(F)cc1)N1CCN(c2ncnc3c2nnn3Cc2ccccc2)CC1	·	–	·
O=C(Nc1ccc2c(c1)OCO2)C1CCN(C(=O)c2ccc3n[nH]nc3c2)CC1	45	–	–
SMILES	USP28 block	USP17 block	USP30 block
Cc1ccc(C2C3=C(CC(c4ccc(Cl)cc4)CC3=O)Nc3ccccc3N2C(=O)c2ccccc2)cc1 (centres undefined)	–	–	36
COCCNC(=O)C1(C)CCC(=O)N1Cc1ccc2c(c1)OCO2 (centres undefined)	–	–	–
COc1ccc(C(=O)N2CCN(c3oc(/C=C/c4cccc(OC)c4)nc3C#N)CC2)cc1	–	–	–
CCc1noc(-c2ccc(OCC(=O)Nc3ccccc3C(C)C)cc2)n1	–	41	–
CCOc1ccc(NS(=O)(=O)c2ccc(NC(=O)Nc3ccccc3)cc2)cc1	49	–	83
CN(c1ccncn1)C1CC2(CCN(c3cnccn3)C2)C1 (centres undefined)	–	–	–
Clc1cccc(-n2cc(-c3noc(-c4ccncc4)n3)nn2)c1	–	–	–
CC(C)C(NS(=O)(=O)c1cccc2cccnc12)C(=O)Nc1ccccc1 (centres undefined)	–	–	–
CCN1C(=O)C(C)(C(=O)NCc2ccc(F)cc2)Oc2cccnc21 (centres undefined)	–	·	–
COc1ccc(NC(=O)CCc2nc3ccccc3c(=O)[nH]2)cc1	–	–	–
Cc1ccc(NC(=O)CSc2nnc(-c3cnccn3)n2Cc2ccco2)cc1F	–	–	–
O=C(NCc1ccc(Cl)cc1)c1noc2c1CCc1sccc1-2	–	–	–
Cc1ccc(-n2ncc3c(NCCN4CCOCC4)ncnc32)cc1C	–	–	–
Cc1ccc2[nH]c3c(N4CCSCC4)ncnc3c2c1	–	–	–
CCOc1cc2[nH]c(=O)n(CCC(=O)NCCc3ccc(OC)c(OC)c3)c(=O)c2cc1OCC	–	–	–
COc1ccc(Cn2c(C(=O)O)c(CNCCC3=CCCCC3)c3ccccc32)cc1	–	–	–
CC(=O)c1ccc(N2C(=O)[C@H]3Cc4c([nH]c5ccccc45)CN3C2=O)cc1	–	44	–
COc1ccc(CNC(=O)Nc2cccn3ncnc23)cc1	–	–	–
Cc1ccc(NC(=O)Cn2cc(-c3nc(C)no3)ccc2=O)cc1	–	–	–
COc1cccc(C2c3[nH]c4ccccc4c3C[C@H]3C(=O)N(CCCc4ccccc4)CC(=O)N23)c1 (some centres undefined)	–	–	–
COc1cccc(C(=O)OCC(=O)Nc2ccc(C)c(S(=O)(=O)N3CCCCC3)c2)c1OC	–	–	–
O=C(Cc1cc(-c2ccc(F)cc2)on1)Nc1ccccc1C(F)(F)F	–	39	–
Cn1c(N2CCCC(C(=O)NCc3ccc(Cl)cc3)C2)cc(=O)n(C)c1=O (centres undefined)	–	–	–
CN(C)CCNC(=O)c1nc2c(o1)CN(C(=O)c1cccnc1)C2	–	–	–
COc1ccc2c(c1)CCc1c(C(=O)NCc3cccnc3)noc1-2	–	47	53
SMILES	USP28 block	USP17 block	USP30 block
COc1ccc(NC(=O)CCC(=O)N(c2ccccc2)c2ccccc2)c(OC)c1	–	–	–
Cc1ccc(NC(=O)c2cc(=O)c3ccccc3o2)cc1S(=O)(=O)N1CCOCC1	–	–	35
CC1=C(C(=O)N2CCCCC2)C(c2ccc(F)cc2)n2c(nc3ccccc32)N1 (centres undefined)	–	–	–
N#C/C(=C/c1ccc(OCc2cccc(C(=O)O)c2)cc1)c1ccccc1	–	–	–
CC(C)NC(=O)NC1CC2(CCN(C(=O)Cc3cnc[nH]3)CC2)Oc2ccccc21 (centres undefined)	–	–	–
O=C(COC(=O)C1CCCCC1)Nc1ccc(Oc2ccccc2)cc1	–	31	–
Cc1sc2nc(C3CC3)n(C3CCN(C(=O)C4CC4)CC3)c(=O)c2c1C	–	–	33
O=C(NCc1ccccc1)c1cc2occc2c(Nc2ccc(F)cc2)n1	–	–	–
O=C(Nc1ccc2n[nH]nc2c1)c1ccc(Cl)c(Cl)c1	–	51	53
COc1ccc(CCC(=O)Nc2ccc3nc(N4CCN(c5ncccn5)CC4)cc(C)c3c2)cc1	–	–	30
